Test results reported in PubChem BioAssay (NCATS).
Inconclusive results are not listed. Values without a mark were called inactive. Active and inactive are the calls of the source. Calls come from the whole dose curve; as a rule, active = well fitted cell-killing curve with a large enough effect; inconclusive = small, poorly fitted or top-dose-only effect, or effect the other way; inactive = no such curve, though single readings can be large or run the other way.

Experiments:
[1] = Quantitative High-Throughput drug screen in 47 multiple myeloma cell lines against the NCATS MIPE library collection: KMS28PE_JCRB cell viability assay (AID 1918983); note: nearly all actives have a fitted effect of over 35% in size
Summary of the method: (§1)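 MIPE 4.0 approved/investigational drugs; 500 cells/well; 48 h 37 °C humidified 5% CO2; CTG luminescence readout; DMSO = 100%, media = 0% viability.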

[2] = Quantitative High-Throughput drug screen in 47 multiple myeloma cell lines against the NCATS MIPE library collection: L363_DSMZ cell viability assay (AID 1918984); note: nearly all actives have a fitted effect of over 40% in size
Summary of the method: as §1

[3] = Quantitative High-Throughput drug screen in 47 multiple myeloma cell lines against the NCATS MIPE library collection: KMS34_JCRB cell viability assay (AID 1918985); note: nearly all actives have a fitted effect of over 40% in size
Summary of the method: as §1

[4] = Quantitative High-Throughput drug screen in 47 multiple myeloma cell lines against the NCATS MIPE library collection: SKMM1_PLB cell viability assay (AID 1919863); conditions: SKMM1 myeloma viability, CellTiter-Glo ATP, 48 h; viability: active compounds read low; note: nearly all actives have a fitted effect of over 35% in size
Summary of the method: as §1

[5] = Quantitative High-Throughput drug screen in 47 multiple myeloma cell lines against the NCATS MIPE library collection: VP6_DJ cell viability assay (AID 1919867); note: nearly all actives have a fitted effect of over 40% in size;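 for viability (% of DMSO): 100% = DMSO-only wells and 0% = wells with media alone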
Summary of the method: as §1

[6] = Quantitative High-Throughput drug screen in 47 multiple myeloma cell lines against the NCATS MIPE library collection: PE2_PLB cell viability assay (AID 1919869); note: nearly all actives have a fitted effect of over 35% in size
Summary of the method: as §1

[7] = Quantitative High-Throughput drug screen in 47 multiple myeloma cell lines against the NCATS MIPE library collection: RPMI8226_ATCC cell viability assay (AID 1919871); note: nearly all actives have a fitted effect of over 30% in size
Summary of the method: as §1

[8] = Quantitative High-Throughput drug screen in 47 multiple myeloma cell lines against the NCATS MIPE library collection: OPM2_DSMZ cell viability assay (AID 1919872); note: nearly all actives have a fitted effect of over 30% in size
Summary of the method: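 Viability readout: CellTiter-Glo luminescence following 5 min room-temperature incubation with reagent. Prior exposure: 48 h, 37C, humidified 5% CO2, 500 cells per well.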

[9] = Quantitative High-Throughput drug screen in 47 multiple myeloma cell lines against the NCATS MIPE library collection: OCIMY5_PLB cell viability assay (AID 1918988); note: nearly all actives have a fitted effect of over 65% in size
Summary of the method: as §1

[10] = Quantitative High-Throughput drug screen in 47 multiple myeloma cell lines against the NCATS MIPE library collection: OPM1_PLB cell viability assay (AID 1918989); note: nearly all actives have a fitted effect of over 40% in size
Summary of the method: as §1

[11] = Quantitative High-Throughput drug screen in 47 multiple myeloma cell lines against the NCATS MIPE library collection: U266_ATCC cell viability assay (AID 1919864); note: nearly all actives have a fitted effect of over 35% in size
Summary of the method: as §1

[12] = Quantitative High-Throughput drug screen in 47 multiple myeloma cell lines against the NCATS MIPE library collection: XG6_PLB cell viability assay (AID 1919865); note: nearly all actives have a fitted effect of over 40% in size
Summary of the method: as §1

[13] = Quantitative High-Throughput drug screen in 47 multiple myeloma cell lines against the NCATS MIPE library collection: XG1_PLB cell viability assay (AID 1919866); note: nearly all actives have a fitted effect of over 35% in size
Summary of the method: as §1

[14] = Quantitative High-Throughput drug screen in 47 multiple myeloma cell lines against the NCATS MIPE library collection: UTMC2_PLB cell viability assay (AID 1919868); conditions: CellTiter-Glo ATP luminescence, 48 h; viability (% of DMSO control): at 45.8 µM (top of the series); note: nearly all actives have a fitted effect of over 55% in size;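 for viability (% of DMSO control): 100% = DMSO-only wells and 0% = media-only wells without cells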
Summary of the method: as §1

[15] = Quantitative High-Throughput drug screen in 47 multiple myeloma cell lines against the NCATS MIPE library collection: PCM6_Riken cell viability assay (AID 1919870); note: nearly all actives have a fitted effect of over 30% in size
Summary of the method: as §1

[16] = Quantitative High-Throughput drug screen in 47 multiple myeloma cell lines against the NCATS MIPE library collection: KMS28BM_JCRB cell viability assay (AID 1919874); note: nearly all actives have a fitted effect of over 35% in size
Summary of the method: as §1

[17] = Quantitative High-Throughput drug screen in 47 multiple myeloma cell lines against the NCATS MIPE library collection: KMS11_JCRBsus cell viability assay (AID 1919873); note: nearly all actives have a fitted effect of over 50% in size
Summary of the method: as §1

[18] = Quantitative High-Throughput drug screen in 47 multiple myeloma cell lines against the NCATS MIPE library collection: OCIMY7_PLB cell viability assay (AID 1918987); conditions: OCI-MY7 myeloma viability, CellTiter-Glo ATP, 48 h; viability (% of DMSO): at 45.8 µM (top of the series); note: nearly all actives have a fitted effect of over 65% in size
Summary of the method: as §1
Potency is the fitted concentration of half-maximal effect.

O=C(O)CCCCC(CCSCc1ccccc1)SCc1ccccc1 (stereo not drawn)
Potency [1]: inactive | Potency [2]: 13.2 µM (active) | Potency [3]: inactive | viability [4]: 120% | Potency [5]: 16.6 µM (active) | Potency [6]: inactive | Potency [7]: inactive | Potency [8]: inactive

CC(=O)[C@]1(O)Cc2c(O)c3c(c(O)c2[C@@H](O[C@H]2C[C@H](N)[C@@H](O)[C@H](C)O2)C1)C(=O)c1ccccc1C3=O
Potency [1]: 0.187 µM (active) | Potency [2]: 1.32 µM (active) | Potency [3]: 0.235 µM (active) | Potency [9]: 0.132 µM (active) | Potency [10]: 0.418 µM (active) | Potency [4]: 0.187 µM (active) | Potency [11]: 0.264 µM (active) | Potency [12]: 0.235 µM (active) | Potency [13]: 0.166 µM (active) | Potency [5]: 0.418 µM (active) | Potency [14]: 0.0372 µM (active) | Potency [6]: 0.132 µM (active) | Potency [15]: 0.187 µM (active) | Potency [7]: 0.418 µM (active) | Potency [8]: 0.662 µM (active) | Potency [16]: 0.148 µM (active)

N#Cc1c(NC(=O)c2cccc3ccccc23)sc2c1CCCC2
Potency [1]: 0.469 µM (active) | Potency [2]: 0.296 µM (active) | Potency [3]: 0.296 µM (active) | Potency [9]: 0.187 µM (active) | Potency [10]: 0.469 µM (active) | Potency [4]: 0.526 µM (active) | Potency [12]: 0.148 µM (active) | Potency [13]: 0.0833 µM (active) | Potency [5]: 0.296 µM (active) | Potency [14]: 0.418 µM (active) | Potency [6]: 0.526 µM (active) | Potency [15]: 0.296 µM (active) | Potency [7]: 2.64 µM (active) | Potency [8]: 0.743 µM (active) | Potency [17]: 0.148 µM (active)

OCCNC1CCCc2c1[nH]c1ccc(-c3ccccc3)cc21 (stereo not drawn)
Potency [1]: 23.5 µM (active) | Potency [2]: 9.35 µM (active) | Potency [18]: 20.9 µM (active) | Potency [9]: 18.7 µM (active) | Potency [10]: 8.33 µM (active) | Potency [4]: 26.4 µM (active) | Potency [11]: 20.9 µM (active) | Potency [12]: 26.4 µM (active) | Potency [13]: 9.35 µM (active) | Potency [5]: 8.33 µM (active) | Potency [6]: 14.8 µM (active) | Potency [15]: 11.8 µM (active) | Potency [7]: 26.4 µM (active) | Potency [17]: 2.96 µM (active) | Potency [16]: 20.9 µM (active)

c1cc(CN2CCCNCCNCCCNCC2)ccc1CN1CCCNCCNCCCNCC1
Potency [1]: inactive | Potency [2]: inactive | Potency [3]: inactive | Potency [10]: inactive | viability [4]: 136% | Potency [13]: inactive | Potency [5]: inactive | Potency [6]: inactive | Potency [7]: inactive | Potency [8]: inactive | Potency [16]: inactive

CC(=O)N[C@@H]1[C@H](O[C@@H]2c3ccc(c(Cl)c3)Oc3cc4cc(c3O[C@H]3O[C@H](CO)[C@@H](O)[C@H](O)[C@H]3NC(=O)CCCCCCCC(C)C)Oc3ccc(cc3Cl)C[C@H]3NC(=O)[C@H](N)c5ccc(O)c(c5)Oc5cc(O)cc(c5)[C@H](NC3=O)C(=O)N[C@H]4C(=O)N[C@H]3C(=O)N[C@@H]2C(=O)N[C@@H](C(=O)O)c2cc(O)cc(O[C@H]4O[C@H](CO)[C@@H](O)[C@H](O)[C@H]4O)c2-c2cc3ccc2O)O[C@H](CO)[C@@H](O)[C@@H]1O
Potency [1]: inactive | Potency [2]: inactive | Potency [3]: inactive | viability [4]: 107% | Potency [13]: inactive | Potency [5]: inactive | Potency [14]: inactive | Potency [6]: inactive | Potency [15]: inactive | Potency [7]: inactive | Potency [8]: inactive | Potency [17]: inactive | Potency [16]: inactive

O=C(CCCCCCC(=O)Nc1cccnc1)NO
Potency [1]: 4.18 µM (active) | Potency [2]: 5.9 µM (active) | Potency [3]: 3.72 µM (active) | Potency [9]: 3.32 µM (active) | Potency [4]: 5.9 µM (active) | Potency [11]: 4.69 µM (active) | Potency [12]: 11.8 µM (active) | Potency [13]: 3.72 µM (active) | Potency [5]: 1.48 µM (active) | Potency [14]: 0.935 µM (active) | Potency [6]: 7.43 µM (active) | Potency [15]: 7.43 µM (active) | Potency [7]: 16.6 µM (active) | Potency [8]: 8.33 µM (active) | Potency [16]: 4.18 µM (active)

O=C(Nc1cc2cc[nH]c2cn1)c1ccccc1
Potency [1]: 11.8 µM (active) | Potency [2]: 6.62 µM (active) | Potency [9]: 5.26 µM (active) | Potency [10]: 14.8 µM (active) | Potency [4]: 11.8 µM (active) | Potency [12]: 16.6 µM (active) | Potency [13]: 16.6 µM (active) | Potency [5]: 18.7 µM (active) | Potency [14]: 13.2 µM (active) | Potency [6]: 10.5 µM (active) | Potency [15]: 8.33 µM (active) | Potency [7]: 13.2 µM (active) | Potency [17]: 11.8 µM (active) | Potency [16]: 5.26 µM (active)

Cn1c(Nc2ccc(C(F)(F)F)cc2)nc2cc(Oc3ccnc(-c4ncc(C(F)(F)F)[nH]4)c3)ccc21
Potency [1]: 23.5 µM (active) | Potency [2]: 16.6 µM (active) | Potency [9]: 9.35 µM (active) | Potency [10]: 16.6 µM (active) | Potency [4]: 20.9 µM (active) | Potency [11]: 6.62 µM (active) | Potency [12]: 5.9 µM (active) | Potency [5]: 13.2 µM (active) | Potency [14]: 16.6 µM (active) | Potency [6]: 16.6 µM (active) | Potency [7]: 16.6 µM (active)

C=C[C@@H]1CN2CCC1C[C@H]2[C@H](O)c1ccnc2ccc(OC)cc12 (stereo partly drawn)
Potency [1]: inactive | Potency [2]: inactive | Potency [9]: 18.7 µM (active) | Potency [10]: inactive | viability [4]: 93.1% | Potency [7]: inactive | Potency [8]: inactive | Potency [16]: inactive

N#CNC(=NCCCCCCOc1ccc(Cl)cc1)Nc1ccncc1
Potency [1]: 0.132 µM (active) | Potency [2]: 0.662 µM (active) | Potency [3]: 0.0148 µM (active) | Potency [9]: 0.0074 µM (active) | Potency [10]: 0.003 µM (active) | Potency [4]: 0.0166 µM (active) | Potency [11]: 18.7 µM (active) | Potency [12]: 18.7 µM (active) | Potency [13]: inactive | Potency [14]: inactive | Potency [7]: 0.0418 µM (active) | Potency [8]: 0.0148 µM (active) | Potency [16]: 0.105 µM (active)

C#Cc1cccc(Nc2ncnc3cc(OCCOC)c(OCCO)cc23)c1
Potency [1]: 18.7 µM (active) | Potency [2]: 0.372 µM (active) | Potency [18]: 1.87 µM (active) | Potency [9]: 3.32 µM (active) | Potency [10]: 13.2 µM (active) | Potency [11]: 16.6 µM (active) | Potency [6]: 1.05 µM (active) | Potency [17]: 8.33 µM (active) | Potency [16]: 8.33 µM (active)
